The values that follow come from PubChem BioAssay.

Activity calls are given as the source filed them. Unless noted, how the calls were made is not given here.

Test [1] is described as follows: liver-stage malaria parasite load reduction – cell-based, known kinase inhibitor set, luminescence, hepatoma host viability (AID 624392).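 Further: infected cells incubated roughly two days before readout.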 The note with it: Plasmodium liver stage in hepatoma cells, luciferase luminescence, concentration not given here; liver cell % of control: measured here: host liver cell viability; parasite % of control: stronger effect = lower value.
Test [2] in a line: altered dexamethasone sensitivity, NF-kB reporter, cell-based, luciferase, IL-1B stimulus (AID 624486).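 On percent of negative control (+Dex): 100% = mean signal of vehicle control wells on the plate.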 The note with it: IL-1B + dexamethasone, luminescence; percent of negative control (+Dex): actives lie on both sides, concentration not given here; z-score: measured here: IL-1B alone, no Dex.
Test [3] can be described thus: C. elegans survival during P. aeruginosa infection – whole organism (AID 651566).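 Further: tested at 14 µM; sign flipped so higher z means a lower ratio.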 The note with it: C. elegans killed by P. aeruginosa, survival ratio.
Test [4] is described as follows: pro-inflammatory signaling induction in mouse macrophages – cell-based, murine, luminescence (AID 652131). The note with it: murine macrophage pro-inflammatory reporter, stronger effect = higher value.
In test [5] the target is Cellular tumor antigen p53 (Homo sapiens) (UniProt P04637). The experiment in a line: GFP-p53 level modulators in HPV16+ cells – imaging, known kinase inhibitor set, EGFP/DsRed ratio (AID 1053116).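 Further: cells exposed to compounds for 24 h at 37 °C before reading.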 The note with it: GFP-p53 stability, stronger effect = higher value; EGFP object count: measured here: GFP-p53 positive objects count.
A short description of test [6]: inducers of IRF3 signaling, differentiated THP-1 – cell-based, PMA-stimulated THP-1, luminescence (AID 1053176). The note with it: PMA-differentiated THP-1, IRF3 reporter luminescence; stronger effect = higher value.
The nature of test [7]: MELAS cybrid and Rieske KO viability enhancers – cell-based, MELAS cybrids, Rieske KO mouse fibroblasts, CellTiter-Glo, primary screen (AID 1508586;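 active means mean z-score across replicates of 1.96 or higher in either the MELAS or the Rieske mutant cell line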;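 further: z relative to plate mean and SD of compound and empty wells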). The note with it: low glucose. A general note: Cellular ATP, detected with luciferase, serves as a proxy for viable cell number.
Where [8] appears, read: MELAS cybrid survival, CellTiter-Glo 48 h, stronger effect = higher value.
The mark [9] stands for this setting: Rieske KO mouse fibroblast survival, CellTiter-Glo 72 h.

Chain of Cellular tumor antigen p53 (Homo sapiens) (P04637 whole entry, looked up): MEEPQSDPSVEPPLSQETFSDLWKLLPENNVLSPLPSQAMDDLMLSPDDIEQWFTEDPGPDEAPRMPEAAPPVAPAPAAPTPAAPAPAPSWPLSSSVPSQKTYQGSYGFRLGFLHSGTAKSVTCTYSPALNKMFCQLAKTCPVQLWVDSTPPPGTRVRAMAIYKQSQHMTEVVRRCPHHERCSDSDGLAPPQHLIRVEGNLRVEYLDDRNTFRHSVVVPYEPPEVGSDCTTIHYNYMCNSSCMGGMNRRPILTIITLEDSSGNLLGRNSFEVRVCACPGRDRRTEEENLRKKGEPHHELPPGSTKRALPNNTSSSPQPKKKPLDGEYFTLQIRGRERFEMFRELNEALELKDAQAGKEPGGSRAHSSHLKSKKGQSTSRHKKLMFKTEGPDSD

Consider `Cc1nc(-c2ccccc2)n2nc(NCCCN3CCOCC3)ncc12`, for which, in test [1], the liver cell % of control came to 97.3%. In addition, in test [1], the parasite % of control was 149% (inactive). In addition, the percent of negative control (+Dex) in test [2] was 102% (inactive). In addition, the z-score in test [2] was 1.35; in test [3], -0.095 (inactive); in test [4], -1.16 (inactive); in test [7] (setting [8]) it was -0.231 (inactive); in test [7] (setting [9]), -0.21. In addition, in test [5], the EGFP object count stood at 4.5. For the same compound, in test [5], the EGFP/DsRed ratio is 0.201 (inactive). Moreover, in test [6], the fraction signal was -0.0105 (inactive).

In test [1], `Cc1cc(-c2ccco2)cc(C)c1/C=C/c1cncc(-c2nn[nH]n2)c1` yielded a liver cell % of control of 90.5%. In addition, in test [1], the parasite % of control was 119% (inactive). In addition, in test [2], the percent of negative control (+Dex) is 94% (inactive). For the same compound, the z-score is 0.125 in test [2]; 0.545 (inactive) in test [3]; 4.88 (inactive) in test [4]; -1.12 (inactive) in test [7] (setting [8]); -0.188 in test [7] (setting [9]). Moreover, the EGFP object count in test [5] amounted to 3.5. In addition, in test [5], the EGFP/DsRed ratio was 0.0973 (inactive). In addition, the fraction signal in test [6] was -0.008 (inactive).

`Fc1cccc(COc2ccc(Nc3ncnc4sc(-c5ccco5)cc34)cc2Cl)c1` came in with a liver cell % of control in test [1] of 85.8%. Besides, in test [1], the parasite % of control is 129% (inactive). Also, the percent of negative control (+Dex) in test [2] was 89% (inactive). For the same compound, the z-score is -0.11 in test [2]; 0.87 (inactive) in test [3]; -0.392 (inactive) in test [4]; -0.906 (inactive) in test [7] (setting [8]); -0.52 in test [7] (setting [9]). Moreover, in test [5], the EGFP object count came to 4.5. Further, the EGFP/DsRed ratio in test [5] is 0.122 (inactive). Besides, the fraction signal in test [6] is -0.0105 (inactive).

`CC(C)(CO)CNC(=O)c1ccc2[nH]c(O)c(N=Nc3ccc(S(N)(=O)=O)cc3)c2c1` displayed a liver cell % of control in test [1] of 82.1%. In addition, the parasite % of control in test [1] is 103% (inactive). Besides, in test [2], the percent of negative control (+Dex) was 93% (inactive). Besides, the z-score was -0.01 in test [2]; -1.1 (inactive) in test [3]; -0.381 (inactive) in test [4]; -0.345 (inactive) in test [7] (setting [8]); -0.442 in test [7] (setting [9]). In addition, the EGFP object count in test [5] was found to be 3. Further, in test [5], the EGFP/DsRed ratio is 0.052 (inactive). Further, the fraction signal in test [6] was -0.004 (inactive).
